Measured values taken from the supplement of paper PMC10849652.
Targets with a hit are over-represented here; the source holds about 7,900 in all. About 0.6% of all pairs of compound and target were hits.

Experiments:
Assay in all cases: log2 fold change, soluble protein after heating vs DMSO (PISA); higher = thermal stabilisation; K562 cells, 10 uM, 30 min; active = over 0.2 and 3.5 SD of the protein, either way, in both replicates (recomputed)
bafetinib = compound: Cc1ccc(NC(=O)c2ccc(CN3CC[C@H](N(C)C)C3)c(C(F)(F)F)c2)cc1Nc1nccc(-c2cncnc2)n1 [bafetinib]
How it was run: (§1)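 K562 cells at 2×10^6 cells/mL were given 10 μM compound for 30 min. Aliquots then went through 3 min of heating across 48°C-58°C, were pooled, and were extracted in PBS with 0.5% NP-40 at 4°C, and the supernatant after 21,000xg for 90 min was quantified by TMTpro 16plex LC-MS/MS with channel sums equalised. Thermal stability relative to control samples, from duplicates, is given as log2 fold change.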

[1] = compound: Cc1cccc(CC(=O)N2CCc3c2ccc(-c2cn(C)c4ncnc(N)c24)c3F)n1
How it was run: as §1

nilotinib = compound: Cc1cn(-c2cc(NC(=O)c3ccc(C)c(Nc4nccc(-c5cccnc5)n4)c3)cc(C(F)(F)F)c2)cn1 [nilotinib]
How it was run: as §1

[2] = compound: Cc1nc(Nc2n[nH]c3c2CN(C(=O)N[C@H](CN(C)C)c2ccccc2)C3(C)C)c2sccc2n1
How it was run: as §1

dasatinib = compound: Cc1nc(Nc2ncc(C(=O)Nc3c(C)cccc3Cl)s2)cc(N2CCN(CCO)CC2)n1 [dasatinib]
How it was run: as §1

[3] = compound: Cc1ncc(-c2ccnc(Nc3ccc(S(C)(=O)=O)cc3)n2)n1C(C)C
How it was run: as §1

[4] = compound: Cn1cc(-c2ccc3c(c2)CCN3C(=O)Cc2cccc(C(F)(F)F)c2)c2c(N)ncnc21
How it was run: as §1

[5] = compound: Cn1cc(-c2ccc3nnc(C(F)(F)c4ccc5ncccc5c4)n3n2)cn1
How it was run: as §1

tipifarnib = compound: Cn1cncc1[C@@](N)(c1ccc(Cl)cc1)c1ccc2c(c1)c(-c1cccc(Cl)c1)cc(=O)n2C [tipifarnib]
How it was run: as §1

mubritinib = compound: FC(F)(F)c1ccc(/C=C/c2nc(COc3ccc(CCCCn4ccnn4)cc3)co2)cc1 [mubritinib]
How it was run: as §1

[6] = compound: NC(=O)Nc1cc(-c2cccc(F)c2)sc1C(=O)N[C@H]1CCCNC1
How it was run: as §1

[7] = compound: NC(=O)c1cnc(N[C@@H]2CCCC[C@@H]2N)nc1Nc1cccc(-n2nccn2)c1
How it was run: as §1

[8] = compound: NC1(c2ccc(-c3nc4ccn5c(=O)[nH]nc5c4cc3-c3ccccc3)cc2)CCC1
How it was run: as §1

[9] = compound: NCC(=O)Nc1ccc(-n2nc(C(F)(F)F)cc2-c2ccc3c(ccc4ccccc43)c2)cc1
How it was run: as §1

entinostat = compound: Nc1ccccc1NC(=O)c1ccc(CNC(=O)OCc2cccnc2)cc1 [entinostat]
How it was run: as §1

vorinostat = compound: O=C(CCCCCCC(=O)Nc1ccccc1)NO [vorinostat]
How it was run: as §1

citarinostat = compound: O=C(CCCCCCNC(=O)c1cnc(N(c2ccccc2)c2ccccc2Cl)nc1)NO [citarinostat]
How it was run: as §1

silmitasertib = compound: O=C(O)c1ccc2c(c1)nc(Nc1cccc(Cl)c1)c1ccncc12 [silmitasertib]
How it was run: as §1

[10] = compound: O=C1NC(=O)C(c2cnc3ccccn23)=C1c1cn2c3c(cc(F)cc13)CN(C(=O)N1CCCCC1)CC2
How it was run: as §1

[11] = compound: c1cc(OCCN2CCCCC2)cc(-c2n[nH]c3ccc(-c4nnc[nH]4)cc23)c1
How it was run: as §1

Measured: log2 fold change

PRIM1 (UniProt P49642)
Chain of UniProt P49642 (P49642 whole entry, looked up): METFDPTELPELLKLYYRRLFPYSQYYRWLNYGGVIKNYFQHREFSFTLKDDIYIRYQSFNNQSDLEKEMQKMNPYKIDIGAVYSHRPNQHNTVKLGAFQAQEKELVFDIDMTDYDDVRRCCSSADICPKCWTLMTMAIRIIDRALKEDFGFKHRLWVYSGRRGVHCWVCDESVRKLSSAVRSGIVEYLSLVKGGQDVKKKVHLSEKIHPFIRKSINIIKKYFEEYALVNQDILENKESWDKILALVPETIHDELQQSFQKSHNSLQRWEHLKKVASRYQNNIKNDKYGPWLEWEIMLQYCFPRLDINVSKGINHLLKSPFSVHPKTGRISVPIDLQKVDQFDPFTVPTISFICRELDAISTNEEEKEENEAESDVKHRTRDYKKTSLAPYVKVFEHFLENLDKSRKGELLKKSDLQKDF
inactive: bafetinib 0.046 | [1] 0.01 | nilotinib -0.034 | [2] -0.055 | dasatinib -0.161 | [3] -0.009 | [4] -0.033 | [5] 0.009 | tipifarnib -0.073 | mubritinib 0.06 | [6] -0.008 | [7] -0.016 | [8] -0.093 | [9] -0.056 | entinostat 0.041 | vorinostat 0.065 | citarinostat 0.063 | silmitasertib 0.089 | [10] 0.023 | [11] -0.037

PLBD2 (UniProt Q8NHP8)
inactive: bafetinib -0.173 | [1] -0.056 | nilotinib -0.011 | [2] 0.024 | dasatinib -0.013 | [3] -0.052 | [4] 0.017 | [5] 0.044 | tipifarnib 0.093 | mubritinib 0.056 | [6] -0.002 | [7] 0.049 | [8] -0.091 | [9] -0.004 | entinostat -0.008 | vorinostat -0.073 | citarinostat 0.003 | silmitasertib 0.017 | [10] 0.001 | [11] -0.006

PSMC5 (UniProt P62195)
Chain of UniProt P62195 (P62195 whole entry, looked up): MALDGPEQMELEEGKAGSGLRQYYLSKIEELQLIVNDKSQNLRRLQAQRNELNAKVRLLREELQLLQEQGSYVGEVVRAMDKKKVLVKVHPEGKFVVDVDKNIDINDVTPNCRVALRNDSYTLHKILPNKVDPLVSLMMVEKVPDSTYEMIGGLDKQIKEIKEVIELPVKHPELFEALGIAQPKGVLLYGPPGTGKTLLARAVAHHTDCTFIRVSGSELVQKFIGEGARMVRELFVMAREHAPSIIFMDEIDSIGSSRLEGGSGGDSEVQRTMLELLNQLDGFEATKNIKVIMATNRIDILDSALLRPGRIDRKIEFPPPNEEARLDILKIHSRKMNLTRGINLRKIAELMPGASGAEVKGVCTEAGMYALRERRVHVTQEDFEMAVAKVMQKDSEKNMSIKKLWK
inactive: bafetinib 0.078 | [1] 0.035 | nilotinib -0.041 | [2] 0.035 | dasatinib 0.033 | [3] -0.014 | [4] -0.113 | [5] -0.006 | tipifarnib 0.09 | mubritinib -0.014 | [6] 0.034 | [7] -0.001 | [8] 0.007 | [9] 0.054 | entinostat -0.021 | vorinostat -0.004 | citarinostat -0.021 | silmitasertib -0.005 | [10] 0.063 | [11] -0.075

POLA1 (UniProt P09884)
Chain of UniProt P09884 (P09884 whole entry, looked up): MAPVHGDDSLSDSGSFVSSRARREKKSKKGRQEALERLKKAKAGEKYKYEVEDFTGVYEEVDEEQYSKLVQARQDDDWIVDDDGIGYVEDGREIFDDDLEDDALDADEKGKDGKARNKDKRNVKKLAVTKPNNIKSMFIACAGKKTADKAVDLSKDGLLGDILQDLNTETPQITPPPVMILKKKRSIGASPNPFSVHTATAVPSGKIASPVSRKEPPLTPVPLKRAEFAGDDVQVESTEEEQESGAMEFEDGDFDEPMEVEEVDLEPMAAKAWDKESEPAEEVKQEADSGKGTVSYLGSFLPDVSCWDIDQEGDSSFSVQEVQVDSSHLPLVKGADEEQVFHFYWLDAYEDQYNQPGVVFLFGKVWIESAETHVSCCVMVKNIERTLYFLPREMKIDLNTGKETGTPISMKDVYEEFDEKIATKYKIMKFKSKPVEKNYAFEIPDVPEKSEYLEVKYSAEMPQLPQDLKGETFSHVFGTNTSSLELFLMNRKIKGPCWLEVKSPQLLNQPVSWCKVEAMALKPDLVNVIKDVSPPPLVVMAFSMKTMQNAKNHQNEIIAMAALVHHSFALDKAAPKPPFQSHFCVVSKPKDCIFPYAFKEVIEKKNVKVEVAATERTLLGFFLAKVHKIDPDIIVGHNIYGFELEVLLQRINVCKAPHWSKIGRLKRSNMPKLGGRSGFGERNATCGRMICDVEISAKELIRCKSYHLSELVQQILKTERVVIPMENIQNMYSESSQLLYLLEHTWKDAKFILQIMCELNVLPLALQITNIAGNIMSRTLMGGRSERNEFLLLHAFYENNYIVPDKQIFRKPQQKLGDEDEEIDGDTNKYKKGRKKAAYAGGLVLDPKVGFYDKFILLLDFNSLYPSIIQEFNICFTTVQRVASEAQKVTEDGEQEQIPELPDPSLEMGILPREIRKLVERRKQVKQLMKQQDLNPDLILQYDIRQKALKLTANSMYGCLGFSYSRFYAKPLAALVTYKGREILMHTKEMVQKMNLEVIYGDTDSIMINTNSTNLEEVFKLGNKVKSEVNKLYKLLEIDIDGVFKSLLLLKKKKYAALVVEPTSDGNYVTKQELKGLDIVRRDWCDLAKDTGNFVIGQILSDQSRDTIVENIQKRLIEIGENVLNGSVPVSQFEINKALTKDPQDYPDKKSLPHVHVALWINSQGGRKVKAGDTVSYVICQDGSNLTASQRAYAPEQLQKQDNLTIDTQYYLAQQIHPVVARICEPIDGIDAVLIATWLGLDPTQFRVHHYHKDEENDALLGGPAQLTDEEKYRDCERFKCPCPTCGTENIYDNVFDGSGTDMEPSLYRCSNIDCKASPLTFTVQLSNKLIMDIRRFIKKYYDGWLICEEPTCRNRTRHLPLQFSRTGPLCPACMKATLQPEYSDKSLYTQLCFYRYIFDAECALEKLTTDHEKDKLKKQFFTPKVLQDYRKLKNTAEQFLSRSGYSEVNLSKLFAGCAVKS
inactive: bafetinib 0.021 | [1] 0.021 | nilotinib -0.043 | [2] -0.033 | dasatinib -0.173 | [3] 0.01 | [4] 0.019 | [5] 0.014 | tipifarnib -0.091 | mubritinib 0.064 | [6] -0.014 | [7] -0.068 | [8] -0.225 | [9] -0.04 | entinostat 0.07 | vorinostat 0.054 | citarinostat 0.155 | silmitasertib 0.021 | [10] -0.113 | [11] 0.227

PRKCG (UniProt P05129)
inactive: bafetinib -0.012 | [1] 0.067 | nilotinib 0.019 | [2] -0.385 | dasatinib 0.022 | [3] 0.018 | [4] 0.015 | [5] -0.132 | tipifarnib -0.095 | mubritinib 0.047 | [6] -0.064 | [7] -0.043 | [8] -0.086 | [9] 0.068 | entinostat 0.117 | vorinostat 0.109 | citarinostat 0.193 | silmitasertib 0.062 | [10] -0.229 | [11] 0.082

PRMT7 (UniProt Q9NVM4)
inactive: bafetinib -0.114 | [1] -0.086 | nilotinib -0.002 | [2] -0.047 | dasatinib -0.213 | [3] -0.01 | [4] -0.038 | [5] 0.124 | tipifarnib -0.116 | mubritinib 0.092 | [6] 0.034 | [7] -0.093 | [8] -0.165 | [9] -0.021 | entinostat 0.026 | vorinostat -0.023 | citarinostat -0.032 | silmitasertib 0.067 | [10] -0.103 | [11] -0.05

PRKAR2B (UniProt P31323)
inactive: bafetinib -0.022 | [1] 0.133 | nilotinib 0.012 | dasatinib -0.078 | [3] -0.16 | [4] 0.022 | [5] -0.07 | tipifarnib -0.103 | mubritinib 0.189 | [7] -0.152 | [8] -0.223 | [9] 0.016 | entinostat 0.027 | vorinostat 0.112 | citarinostat 0.078 | silmitasertib 0.008 | [10] -0.003 | [11] -0.013
active: [2] -1.23 | [6] -0.964

PDCD6IP (UniProt Q8WUM4)
Chain of UniProt Q8WUM4 (Q8WUM4 whole entry, looked up): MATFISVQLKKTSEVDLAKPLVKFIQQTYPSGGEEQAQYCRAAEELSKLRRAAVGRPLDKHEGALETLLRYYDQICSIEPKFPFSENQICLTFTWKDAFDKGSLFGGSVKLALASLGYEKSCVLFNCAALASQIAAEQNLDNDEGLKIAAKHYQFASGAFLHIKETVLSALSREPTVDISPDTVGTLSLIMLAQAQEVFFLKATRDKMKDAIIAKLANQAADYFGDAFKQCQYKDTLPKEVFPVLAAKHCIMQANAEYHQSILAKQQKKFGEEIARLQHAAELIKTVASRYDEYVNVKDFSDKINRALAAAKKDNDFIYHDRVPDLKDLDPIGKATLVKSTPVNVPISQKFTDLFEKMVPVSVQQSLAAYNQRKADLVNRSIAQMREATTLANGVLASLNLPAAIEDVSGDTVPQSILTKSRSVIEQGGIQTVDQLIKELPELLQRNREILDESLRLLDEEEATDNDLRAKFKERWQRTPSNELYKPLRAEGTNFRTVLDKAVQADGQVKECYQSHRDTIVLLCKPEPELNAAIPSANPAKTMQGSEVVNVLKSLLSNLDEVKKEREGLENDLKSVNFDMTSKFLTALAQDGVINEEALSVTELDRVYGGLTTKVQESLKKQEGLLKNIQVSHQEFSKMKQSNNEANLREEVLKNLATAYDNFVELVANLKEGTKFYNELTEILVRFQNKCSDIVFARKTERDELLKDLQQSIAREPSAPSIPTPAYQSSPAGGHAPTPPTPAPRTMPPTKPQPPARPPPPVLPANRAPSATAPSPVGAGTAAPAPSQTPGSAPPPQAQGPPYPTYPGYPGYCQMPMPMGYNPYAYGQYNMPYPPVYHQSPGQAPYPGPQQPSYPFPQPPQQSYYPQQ
inactive: bafetinib 0.042 | [1] 0.157 | nilotinib -0.116 | [2] -0.205 | dasatinib -0.283 | [3] 0.069 | [4] 0.016 | [5] 0.068 | tipifarnib -0.221 | mubritinib 0.105 | [6] -0.055 | [7] -0.1 | [8] -0.186 | [9] -0.103 | entinostat 0.149 | vorinostat 0.186 | citarinostat 0.113 | silmitasertib 0.094 | [10] -0.009 | [11] 0

PHKA2 (UniProt P46019)
inactive: bafetinib -0.107 | [1] -0.037 | nilotinib -0.239 | [2] 0.119 | dasatinib -0.07 | [3] -0.157 | [4] 0.033 | [5] -0.051 | tipifarnib -0.055 | mubritinib 0.082 | [6] 0.013 | [7] -0.112 | [8] -0.157 | [9] 0.005 | entinostat 0.13 | vorinostat 0.04 | citarinostat -0.046 | silmitasertib 0.001 | [10] -0.013 | [11] 0.065

PEX13 (UniProt Q92968)
Chain of UniProt Q92968 (Q92968 whole entry, looked up): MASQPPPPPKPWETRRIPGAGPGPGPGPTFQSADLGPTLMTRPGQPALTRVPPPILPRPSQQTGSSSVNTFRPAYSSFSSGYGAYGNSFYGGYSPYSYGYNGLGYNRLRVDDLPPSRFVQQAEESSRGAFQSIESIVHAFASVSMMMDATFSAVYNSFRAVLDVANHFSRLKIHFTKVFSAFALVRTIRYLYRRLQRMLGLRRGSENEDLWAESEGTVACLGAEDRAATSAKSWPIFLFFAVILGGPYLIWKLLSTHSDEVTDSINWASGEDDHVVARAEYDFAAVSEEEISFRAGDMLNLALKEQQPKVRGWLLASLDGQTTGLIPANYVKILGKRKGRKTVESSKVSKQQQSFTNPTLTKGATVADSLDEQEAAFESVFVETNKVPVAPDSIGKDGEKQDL
inactive: bafetinib -0.159 | [1] 0.106 | nilotinib -0.046 | [2] 0 | dasatinib 0.014 | [3] 0.035 | [4] -0.071 | [5] -0.075 | tipifarnib -0.027 | mubritinib 0.042 | [6] -0.03 | [7] -0.086 | [8] -0.101 | [9] -0.034 | entinostat -0.051 | vorinostat -0.195 | citarinostat 0.023 | silmitasertib 0.025 | [10] 0.026 | [11] -0.015

PRKAB2 (UniProt O43741)
Chain of UniProt O43741 (O43741 whole entry, looked up): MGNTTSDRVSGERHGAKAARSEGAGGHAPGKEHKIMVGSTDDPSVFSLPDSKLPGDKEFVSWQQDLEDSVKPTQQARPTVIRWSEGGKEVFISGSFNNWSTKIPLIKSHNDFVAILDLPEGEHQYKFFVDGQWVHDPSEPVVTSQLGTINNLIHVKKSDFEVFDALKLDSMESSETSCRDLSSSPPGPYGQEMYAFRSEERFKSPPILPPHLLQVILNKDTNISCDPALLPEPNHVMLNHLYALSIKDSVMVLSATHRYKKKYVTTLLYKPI
inactive: bafetinib 0.027 | [1] -0.01 | nilotinib -0.022 | [2] -0.184 | dasatinib -0.16 | [3] 0.082 | [4] 0.142 | [5] -0.034 | tipifarnib -0.046 | mubritinib -0.02 | [6] 0.204 | [7] 0.248 | [8] -0.077 | [9] 0.162 | entinostat 0.186 | vorinostat 0.099 | citarinostat -0.1 | silmitasertib 0.031 | [10] 0.121 | [11] -0.47

POLR2A (UniProt P24928)
inactive: bafetinib -0.019 | [1] -0.014 | nilotinib -0.039 | [2] 0.24 | dasatinib -0.066 | [4] 0 | [5] -0.037 | tipifarnib 0.004 | mubritinib 0.038 | [6] -0.057 | [7] 0.121 | [8] -0.049 | [9] -0.094 | entinostat 0.049 | vorinostat -0.067 | citarinostat -0.062 | silmitasertib 0.086 | [10] 0.059 | [11] -0.05
active: [3] 0.511

PIR (UniProt O00625)
Chain of UniProt O00625 (O00625 whole entry, looked up): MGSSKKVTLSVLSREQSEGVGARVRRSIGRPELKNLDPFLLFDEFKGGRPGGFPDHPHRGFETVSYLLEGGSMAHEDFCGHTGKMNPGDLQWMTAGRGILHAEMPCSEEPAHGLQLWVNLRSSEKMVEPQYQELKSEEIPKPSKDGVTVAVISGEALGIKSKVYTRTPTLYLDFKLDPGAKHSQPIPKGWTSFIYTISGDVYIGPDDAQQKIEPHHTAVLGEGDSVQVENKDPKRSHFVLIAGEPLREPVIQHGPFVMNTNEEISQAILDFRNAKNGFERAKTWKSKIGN
inactive: bafetinib -0.073 | [1] 0.001 | nilotinib 0.009 | [2] -0.006 | dasatinib -0.044 | [3] -0.014 | [4] -0.003 | [5] 0.028 | tipifarnib -0.069 | mubritinib 0.11 | [6] -0.047 | [7] -0.053 | [8] -0.195 | [9] -0.024 | entinostat -0.022 | citarinostat -0.014 | silmitasertib -0.038 | [10] -0.012
active: vorinostat -0.625 | [11] 0.253

QRSL1 (UniProt Q9H0R6)
inactive: bafetinib -0.036 | [1] 0.048 | nilotinib -0.041 | [2] -0.028 | dasatinib -0.171 | [3] 0.045 | [4] 0.037 | [5] 0.024 | tipifarnib 0.002 | mubritinib -0.102 | [6] -0.092 | [7] -0.007 | [8] -0.218 | [9] -0.089 | entinostat 0.006 | vorinostat -0.063 | citarinostat 0.053 | silmitasertib -0.049 | [10] -0.084 | [11] -0.036

PRPF31 (UniProt Q8WWY3)
inactive: bafetinib -0.012 | [1] 0.01 | nilotinib -0.037 | dasatinib -0.274 | [3] -0.387 | [4] 0.055 | [5] 0.053 | tipifarnib -0.031 | mubritinib -0.014 | [6] -0.076 | [7] -0.138 | [8] -0.241 | [9] -0.065 | entinostat 0.071 | vorinostat 0.182 | citarinostat 0.042 | silmitasertib -0.038 | [10] -0.194 | [11] -0.038
active: [2] -0.572

PYGL (UniProt P06737)
inactive: bafetinib -0.218 | [1] 0.006 | nilotinib -0.202 | [2] 0.036 | dasatinib -0.027 | [3] -0.035 | [4] 0.001 | [5] -0.005 | tipifarnib 0.016 | mubritinib 0.052 | [6] 0.135 | [7] 0.012 | [8] -0.023 | [9] 0.016 | entinostat 0.028 | vorinostat 0.01 | citarinostat 0.039 | silmitasertib 0.034 | [10] -0.043 | [11] -0.041
